# Assay results published in article PMC7862700, “An all-to-all approach to the identification of sequence-specific readers for epigenetic DNA modifications on cytosine”.
# What was measured:
# Assay in all cases: DAPPL (digital affinity profiling via proximity ligation, sequencing); 10 mM Tris-HCl pH 7.5, 50 mM NaCl, 1 mM DTT, 4% glycerol, room temperature, 30 min; GST-TFs on glutathione beads, 16-mer random dsDNA library, 0.1% formaldehyde crosslink after washing; high values mean tight binding
# FEV = target: T1, FEV (Homo sapiens, UniProt Q99581 1-238); settings: protein: recombinant; tags: N-terminal GST; dsDNA, one strand shown
# T1 sequence: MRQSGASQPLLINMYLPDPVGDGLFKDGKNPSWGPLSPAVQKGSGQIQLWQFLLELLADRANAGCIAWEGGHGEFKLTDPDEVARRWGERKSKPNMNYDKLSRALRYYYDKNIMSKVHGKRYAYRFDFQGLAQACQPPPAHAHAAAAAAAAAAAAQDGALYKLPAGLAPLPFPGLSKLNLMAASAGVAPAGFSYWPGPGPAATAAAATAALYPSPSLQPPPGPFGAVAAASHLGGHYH
# In short: (§1)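 Human transcription factors were made in yeast as GST fusions, captured on glutathione beads and barcoded with DNA. With a tag-only sample included, the pool was incubated with 200 nmole of a random double-stranded 16-mer DNA library in Tris/NaCl/DTT/glycerol buffer at room temperature for 30 min, then crosslinked with 0.1% formaldehyde after washing, ligated by proximity, amplified and sequenced. For binding signal, each hexamer's read frequency for a factor is divided by its frequency for the tag-only sample.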
# ETV5 = ETV5 (Homo sapiens, UniProt P41161 1-510); settings: protein: recombinant; tags: N-terminal GST; dsDNA, one strand shown
# In short: as §1
# HSF1 = HSF1 (Homo sapiens, UniProt Q00613 1-529); settings: protein: recombinant; tags: N-terminal GST; chain copies: 3; dsDNA, one strand shown
# In short: as §1
# SPIC = target: T2, SPIC (Homo sapiens, UniProt Q8N5J4 1-248); settings: protein: recombinant; tags: N-terminal GST; dsDNA, one strand shown
# T2 sequence: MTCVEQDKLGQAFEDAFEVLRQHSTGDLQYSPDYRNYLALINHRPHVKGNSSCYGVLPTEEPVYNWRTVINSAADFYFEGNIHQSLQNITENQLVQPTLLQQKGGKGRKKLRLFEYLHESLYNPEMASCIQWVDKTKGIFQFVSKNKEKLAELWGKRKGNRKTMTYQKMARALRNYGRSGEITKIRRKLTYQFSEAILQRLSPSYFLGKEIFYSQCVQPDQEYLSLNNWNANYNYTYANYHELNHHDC
# In short: as §1
# ELF4 = ELF4 (Homo sapiens, UniProt Q99607 1-663); settings: protein: recombinant; tags: N-terminal GST; dsDNA, one strand shown
# In short: as §1
# ELK4 = target: T3, ELK4 (Homo sapiens, UniProt P28324-2 1-405); settings: protein: recombinant; tags: N-terminal GST; dsDNA, one strand shown
# T3 sequence: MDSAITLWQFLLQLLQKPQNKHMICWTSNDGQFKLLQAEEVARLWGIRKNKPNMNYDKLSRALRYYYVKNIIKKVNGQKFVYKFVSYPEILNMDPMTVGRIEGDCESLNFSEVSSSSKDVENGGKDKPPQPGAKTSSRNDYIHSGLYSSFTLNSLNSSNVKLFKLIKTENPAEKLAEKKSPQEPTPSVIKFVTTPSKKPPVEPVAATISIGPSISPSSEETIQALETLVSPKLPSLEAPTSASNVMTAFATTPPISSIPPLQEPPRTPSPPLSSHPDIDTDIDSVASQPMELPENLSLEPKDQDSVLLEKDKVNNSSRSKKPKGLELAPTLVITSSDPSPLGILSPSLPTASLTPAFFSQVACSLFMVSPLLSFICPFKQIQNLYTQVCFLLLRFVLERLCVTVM
# In short: as §1
# ETV2 = target: T4, ETV2 (Homo sapiens, UniProt O00321 1-342); settings: protein: recombinant; tags: N-terminal GST; dsDNA, one strand shown
# T4 sequence: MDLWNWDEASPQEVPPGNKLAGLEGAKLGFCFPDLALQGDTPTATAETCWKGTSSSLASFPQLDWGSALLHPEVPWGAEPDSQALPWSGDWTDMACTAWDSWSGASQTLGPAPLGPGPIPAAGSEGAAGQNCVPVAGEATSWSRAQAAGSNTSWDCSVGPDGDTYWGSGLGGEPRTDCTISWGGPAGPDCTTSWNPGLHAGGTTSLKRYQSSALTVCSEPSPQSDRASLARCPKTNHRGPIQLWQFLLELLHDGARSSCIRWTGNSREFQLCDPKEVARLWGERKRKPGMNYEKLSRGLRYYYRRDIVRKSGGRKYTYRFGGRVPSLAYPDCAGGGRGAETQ
# In short: as §1
# ELF3 = target: T5, ELF3 (Homo sapiens, UniProt P78545 1-371); settings: protein: recombinant; tags: N-terminal GST; dsDNA, one strand shown
# T5 sequence: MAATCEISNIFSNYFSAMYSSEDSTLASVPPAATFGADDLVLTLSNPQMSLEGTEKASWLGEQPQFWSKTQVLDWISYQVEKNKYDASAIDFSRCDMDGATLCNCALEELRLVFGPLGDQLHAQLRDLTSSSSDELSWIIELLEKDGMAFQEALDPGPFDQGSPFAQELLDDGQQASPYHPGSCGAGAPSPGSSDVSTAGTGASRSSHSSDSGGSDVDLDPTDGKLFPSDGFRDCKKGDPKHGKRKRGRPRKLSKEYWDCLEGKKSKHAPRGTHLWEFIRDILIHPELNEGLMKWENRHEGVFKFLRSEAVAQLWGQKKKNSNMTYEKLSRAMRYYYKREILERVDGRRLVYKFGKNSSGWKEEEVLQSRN
# In short: as §1
# CRX = CRX (Homo sapiens, UniProt O43186 1-299); settings: protein: recombinant; tags: N-terminal GST; dsDNA, one strand shown
# In short: as §1
# ETV1 = ETV1 (Homo sapiens, UniProt P50549 1-477); settings: protein: recombinant; tags: N-terminal GST; dsDNA, one strand shown
# In short: as §1
# ERF = target: T6, ERF (Homo sapiens, UniProt P50548 1-548); settings: protein: recombinant; tags: N-terminal GST; dsDNA, one strand shown
# T6 sequence: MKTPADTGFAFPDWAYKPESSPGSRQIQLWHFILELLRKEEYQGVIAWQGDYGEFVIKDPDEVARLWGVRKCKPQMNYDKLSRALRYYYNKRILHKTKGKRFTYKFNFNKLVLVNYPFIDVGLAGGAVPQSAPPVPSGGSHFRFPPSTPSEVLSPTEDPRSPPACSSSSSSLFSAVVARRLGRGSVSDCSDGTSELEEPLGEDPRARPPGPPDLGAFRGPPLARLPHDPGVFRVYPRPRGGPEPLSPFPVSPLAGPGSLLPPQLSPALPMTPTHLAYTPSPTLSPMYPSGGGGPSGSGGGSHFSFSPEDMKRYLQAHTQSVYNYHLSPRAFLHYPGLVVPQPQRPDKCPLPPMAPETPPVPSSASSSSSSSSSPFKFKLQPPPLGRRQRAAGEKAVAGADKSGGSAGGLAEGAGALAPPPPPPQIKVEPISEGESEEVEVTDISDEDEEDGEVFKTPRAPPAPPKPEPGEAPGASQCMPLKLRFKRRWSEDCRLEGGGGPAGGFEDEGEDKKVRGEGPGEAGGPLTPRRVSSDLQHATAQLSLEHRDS
# In short: as §1
# ETV3L = target: T7, ETV3L (Homo sapiens, UniProt Q6ZN32 1-361); settings: protein: recombinant; tags: N-terminal GST; dsDNA, one strand shown
# T7 sequence: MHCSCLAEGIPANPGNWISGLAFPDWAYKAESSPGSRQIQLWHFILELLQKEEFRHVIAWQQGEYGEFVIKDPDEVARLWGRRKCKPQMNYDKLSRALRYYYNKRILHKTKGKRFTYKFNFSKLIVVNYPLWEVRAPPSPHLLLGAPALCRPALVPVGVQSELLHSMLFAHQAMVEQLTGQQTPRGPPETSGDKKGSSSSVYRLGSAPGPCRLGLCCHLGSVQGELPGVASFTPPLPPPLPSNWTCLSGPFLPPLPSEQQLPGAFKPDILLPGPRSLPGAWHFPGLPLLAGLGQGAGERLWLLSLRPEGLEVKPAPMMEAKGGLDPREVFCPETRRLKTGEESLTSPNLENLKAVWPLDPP
# In short: as §1
# ETS2 = target: T8, ETS2 (Homo sapiens, UniProt P15036 1-469); settings: protein: recombinant; tags: N-terminal GST; dsDNA, one strand shown
# T8 sequence: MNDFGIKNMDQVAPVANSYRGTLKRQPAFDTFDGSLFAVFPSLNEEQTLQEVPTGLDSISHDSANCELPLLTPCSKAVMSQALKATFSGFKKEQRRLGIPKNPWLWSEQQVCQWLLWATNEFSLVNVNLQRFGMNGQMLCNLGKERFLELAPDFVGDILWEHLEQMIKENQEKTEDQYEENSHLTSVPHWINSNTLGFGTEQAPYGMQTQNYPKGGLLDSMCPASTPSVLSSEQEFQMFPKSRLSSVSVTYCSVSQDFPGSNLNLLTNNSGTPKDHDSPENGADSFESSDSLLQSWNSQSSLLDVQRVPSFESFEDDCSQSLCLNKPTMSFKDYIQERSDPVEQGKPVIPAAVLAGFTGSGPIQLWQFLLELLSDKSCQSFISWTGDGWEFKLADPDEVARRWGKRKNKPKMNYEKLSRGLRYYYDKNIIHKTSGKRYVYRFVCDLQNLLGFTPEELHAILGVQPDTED
# In short: as §1
# SPDEF = target: T9, SPDEF (Homo sapiens, UniProt O95238 1-335); settings: protein: recombinant; tags: N-terminal GST; dsDNA, one strand shown
# T9 sequence: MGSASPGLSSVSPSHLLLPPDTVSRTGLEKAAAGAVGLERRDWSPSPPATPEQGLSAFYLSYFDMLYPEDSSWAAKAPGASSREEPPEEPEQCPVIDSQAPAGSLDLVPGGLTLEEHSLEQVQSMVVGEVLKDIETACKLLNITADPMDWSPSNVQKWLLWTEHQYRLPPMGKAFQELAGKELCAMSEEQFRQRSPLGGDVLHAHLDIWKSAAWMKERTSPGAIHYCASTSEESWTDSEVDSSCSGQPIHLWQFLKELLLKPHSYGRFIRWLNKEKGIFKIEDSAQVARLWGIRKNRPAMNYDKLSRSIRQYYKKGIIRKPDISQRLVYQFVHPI
# In short: as §1
# ETV7 = target: T10, ETV7 (Homo sapiens, UniProt Q9Y603 1-341); settings: protein: recombinant; tags: N-terminal GST; dsDNA, one strand shown
# T10 sequence: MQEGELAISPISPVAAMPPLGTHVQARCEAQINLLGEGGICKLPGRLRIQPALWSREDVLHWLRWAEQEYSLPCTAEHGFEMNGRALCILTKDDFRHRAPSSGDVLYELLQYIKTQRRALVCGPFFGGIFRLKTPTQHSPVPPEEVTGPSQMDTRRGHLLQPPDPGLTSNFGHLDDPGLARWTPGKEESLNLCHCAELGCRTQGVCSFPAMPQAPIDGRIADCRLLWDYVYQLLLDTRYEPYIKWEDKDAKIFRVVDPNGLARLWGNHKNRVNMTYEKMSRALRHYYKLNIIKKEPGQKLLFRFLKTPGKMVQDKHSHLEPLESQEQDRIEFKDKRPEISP
# In short: as §1
# ELF5 = target: T11, ELF5 (Homo sapiens, UniProt Q9UKW6-2 1-255); settings: protein: recombinant; tags: N-terminal GST; dsDNA, one strand shown
# T11 sequence: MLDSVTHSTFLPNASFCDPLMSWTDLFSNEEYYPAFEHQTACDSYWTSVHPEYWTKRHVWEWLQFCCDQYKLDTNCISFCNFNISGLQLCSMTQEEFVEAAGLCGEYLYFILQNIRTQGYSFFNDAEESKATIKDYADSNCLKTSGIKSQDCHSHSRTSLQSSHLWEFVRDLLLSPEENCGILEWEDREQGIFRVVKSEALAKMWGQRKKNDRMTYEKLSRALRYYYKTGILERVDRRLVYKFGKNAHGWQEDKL
# In short: as §1
# ETV3 = target: T12, ETV3 (Homo sapiens, UniProt P41162-2 1-143); settings: protein: recombinant; tags: N-terminal GST; dsDNA, one strand shown
# T12 sequence: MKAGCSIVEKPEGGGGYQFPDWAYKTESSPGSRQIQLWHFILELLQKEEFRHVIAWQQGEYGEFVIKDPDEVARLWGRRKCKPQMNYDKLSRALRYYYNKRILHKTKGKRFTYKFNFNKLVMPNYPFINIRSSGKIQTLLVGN
# In short: as §1
# ETV6 = ETV6 (Homo sapiens, UniProt P41212 1-452); settings: protein: recombinant; tags: N-terminal GST; dsDNA, one strand shown
# In short: as §1
# Sequence of ETV6 (P41212 whole entry): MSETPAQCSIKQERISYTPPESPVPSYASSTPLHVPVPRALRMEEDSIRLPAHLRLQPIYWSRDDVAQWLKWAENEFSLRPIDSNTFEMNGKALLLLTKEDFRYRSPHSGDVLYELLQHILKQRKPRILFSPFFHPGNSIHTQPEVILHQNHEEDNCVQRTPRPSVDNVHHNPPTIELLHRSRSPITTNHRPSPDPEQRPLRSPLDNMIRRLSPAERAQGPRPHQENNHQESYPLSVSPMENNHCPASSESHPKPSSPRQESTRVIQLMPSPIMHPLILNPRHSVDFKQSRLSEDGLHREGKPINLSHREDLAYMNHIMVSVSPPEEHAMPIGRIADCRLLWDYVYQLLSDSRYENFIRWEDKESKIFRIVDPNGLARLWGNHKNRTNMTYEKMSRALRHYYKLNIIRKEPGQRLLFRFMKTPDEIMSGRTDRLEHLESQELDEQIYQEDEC
# Sequence of ETV1 (P50549 whole entry): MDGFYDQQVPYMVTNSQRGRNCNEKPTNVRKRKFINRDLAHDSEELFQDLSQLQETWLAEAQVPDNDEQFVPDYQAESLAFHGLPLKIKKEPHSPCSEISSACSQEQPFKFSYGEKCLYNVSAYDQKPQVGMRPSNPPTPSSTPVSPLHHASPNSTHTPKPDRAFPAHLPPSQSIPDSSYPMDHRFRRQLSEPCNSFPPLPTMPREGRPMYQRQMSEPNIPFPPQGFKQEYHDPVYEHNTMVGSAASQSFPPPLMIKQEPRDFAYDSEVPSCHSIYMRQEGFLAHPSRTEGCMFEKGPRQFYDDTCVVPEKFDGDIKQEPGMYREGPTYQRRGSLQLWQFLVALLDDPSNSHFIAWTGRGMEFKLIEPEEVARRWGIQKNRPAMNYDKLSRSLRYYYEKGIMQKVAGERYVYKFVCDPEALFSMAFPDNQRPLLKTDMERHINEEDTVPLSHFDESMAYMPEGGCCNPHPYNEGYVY
# Sequence of CRX (O43186 whole entry): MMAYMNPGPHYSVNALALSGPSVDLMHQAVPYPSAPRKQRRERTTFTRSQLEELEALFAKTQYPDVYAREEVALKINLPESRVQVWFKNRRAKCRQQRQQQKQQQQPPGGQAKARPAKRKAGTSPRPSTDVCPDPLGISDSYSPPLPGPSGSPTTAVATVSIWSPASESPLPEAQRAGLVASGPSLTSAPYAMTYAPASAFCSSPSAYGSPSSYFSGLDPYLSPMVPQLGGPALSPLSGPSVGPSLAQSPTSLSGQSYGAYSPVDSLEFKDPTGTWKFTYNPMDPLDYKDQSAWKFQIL
# Sequence of ELF4 (Q99607 whole entry): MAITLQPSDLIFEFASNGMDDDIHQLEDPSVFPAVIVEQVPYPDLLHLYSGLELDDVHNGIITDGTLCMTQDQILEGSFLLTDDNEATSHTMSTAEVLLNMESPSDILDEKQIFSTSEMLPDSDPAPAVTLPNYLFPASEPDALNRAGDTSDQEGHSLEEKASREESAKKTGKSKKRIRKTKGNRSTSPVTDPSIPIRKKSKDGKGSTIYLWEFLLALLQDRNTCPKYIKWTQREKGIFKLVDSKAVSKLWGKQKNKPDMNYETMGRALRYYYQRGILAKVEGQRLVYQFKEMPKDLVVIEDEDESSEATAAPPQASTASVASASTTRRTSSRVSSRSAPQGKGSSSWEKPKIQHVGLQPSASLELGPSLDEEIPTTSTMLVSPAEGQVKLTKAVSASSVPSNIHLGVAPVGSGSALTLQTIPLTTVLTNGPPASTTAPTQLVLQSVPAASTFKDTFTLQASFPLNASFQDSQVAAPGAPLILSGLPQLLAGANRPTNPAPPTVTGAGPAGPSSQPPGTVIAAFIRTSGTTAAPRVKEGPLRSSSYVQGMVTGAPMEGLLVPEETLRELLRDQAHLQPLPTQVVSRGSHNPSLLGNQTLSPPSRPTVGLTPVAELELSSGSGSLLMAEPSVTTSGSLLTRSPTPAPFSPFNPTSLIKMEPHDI
# Sequence of ETV5 (P41161 whole entry): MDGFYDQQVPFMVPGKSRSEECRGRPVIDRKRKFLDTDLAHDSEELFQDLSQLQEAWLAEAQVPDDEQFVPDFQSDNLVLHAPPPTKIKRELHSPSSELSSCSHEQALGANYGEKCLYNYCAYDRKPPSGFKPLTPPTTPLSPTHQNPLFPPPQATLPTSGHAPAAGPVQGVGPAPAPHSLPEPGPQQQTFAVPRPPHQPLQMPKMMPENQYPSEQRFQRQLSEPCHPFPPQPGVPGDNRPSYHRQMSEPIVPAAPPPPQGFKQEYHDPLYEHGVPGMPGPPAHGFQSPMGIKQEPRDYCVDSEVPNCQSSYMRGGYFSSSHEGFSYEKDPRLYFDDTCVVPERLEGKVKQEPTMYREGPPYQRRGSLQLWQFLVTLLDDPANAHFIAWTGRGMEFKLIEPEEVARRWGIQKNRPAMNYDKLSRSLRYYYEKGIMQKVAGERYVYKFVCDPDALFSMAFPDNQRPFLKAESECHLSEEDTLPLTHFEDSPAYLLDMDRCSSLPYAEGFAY
# Sequence of HSF1 (Q00613 whole entry): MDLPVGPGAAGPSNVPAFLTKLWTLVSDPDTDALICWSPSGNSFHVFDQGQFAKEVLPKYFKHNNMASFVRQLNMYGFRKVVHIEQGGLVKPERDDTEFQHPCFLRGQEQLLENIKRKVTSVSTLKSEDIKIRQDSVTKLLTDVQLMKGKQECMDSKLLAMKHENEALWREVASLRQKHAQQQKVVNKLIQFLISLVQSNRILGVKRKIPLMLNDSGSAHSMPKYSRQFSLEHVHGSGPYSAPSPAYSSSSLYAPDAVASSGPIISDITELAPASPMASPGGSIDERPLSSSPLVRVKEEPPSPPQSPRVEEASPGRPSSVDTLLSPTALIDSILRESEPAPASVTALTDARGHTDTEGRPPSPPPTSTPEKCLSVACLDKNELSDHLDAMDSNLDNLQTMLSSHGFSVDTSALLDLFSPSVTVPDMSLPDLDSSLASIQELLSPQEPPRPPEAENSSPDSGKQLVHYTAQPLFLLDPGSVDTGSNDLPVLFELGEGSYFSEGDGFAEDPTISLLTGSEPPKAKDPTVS
sequence,measurement,setting,value
CGTTTT,binding signal,FEV,"1.19 fold enrichment (6-mer frequency, TF over GST control)"
same,binding signal,ETV5,"1.21 fold enrichment (6-mer frequency, TF over GST control)"
same,binding signal,HSF1,"1.12 fold enrichment (6-mer frequency, TF over GST control)"
same,binding signal,SPIC,"1.29 fold enrichment (6-mer frequency, TF over GST control)"
same,binding signal,ELF4,"1.16 fold enrichment (6-mer frequency, TF over GST control)"
same,binding signal,ELK4,"1.22 fold enrichment (6-mer frequency, TF over GST control)"
same,binding signal,ETV2,"1.35 fold enrichment (6-mer frequency, TF over GST control)"
same,binding signal,ELF3,"1.08 fold enrichment (6-mer frequency, TF over GST control)"
same,binding signal,CRX,"1.04 fold enrichment (6-mer frequency, TF over GST control)"
same,binding signal,ETV1,"1.17 fold enrichment (6-mer frequency, TF over GST control)"
same,binding signal,ERF,"1.15 fold enrichment (6-mer frequency, TF over GST control)"
same,binding signal,ETV3L,"1.29 fold enrichment (6-mer frequency, TF over GST control)"
same,binding signal,ETS2,"1.16 fold enrichment (6-mer frequency, TF over GST control)"
same,binding signal,SPDEF,"1.14 fold enrichment (6-mer frequency, TF over GST control)"
same,binding signal,ETV7,"1.25 fold enrichment (6-mer frequency, TF over GST control)"
same,binding signal,ELF5,"1.14 fold enrichment (6-mer frequency, TF over GST control)"
same,binding signal,ETV3,"1.21 fold enrichment (6-mer frequency, TF over GST control)"
same,binding signal,ETV6,"1.24 fold enrichment (6-mer frequency, TF over GST control)"
